# Compound activity from PubChem.
# This is a sample that favours compounds with a hit; in the whole collection about 5.7% have one here.
# hgDAF-12 ag: hgDAF-12 agonism, primary luciferase screen; HEK293 GAL4-hgDAF12 UAS-luciferase reporter, agonist luminescence; normalized to butyrate control; activation, % at 6.8 µM; 370,000 compounds, 1.8% hits; AID 687014;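 active = activation above a cutoff set at the mean of all screened compounds plus 3 SD, cut at about 10% in these data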;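 also: 0% = DMSO wells and 100% = sodium butyrate wells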
# DAX1 inh-1: inhibitors of DAX1 repression of SF-1 activated StAR promoter; HEK293T StAR-luciferase reporter, SF-1/DAX-1 repression relief; inhibition, % at 6.8 µM; 370,000 compounds, 1.1% hits; AID 652010;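 active = inhibition above the mean over all tested compounds plus 3 SD, cut at about 3.6% in these data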;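 also: 0% = DAX-1 cells with DMSO and 100% = cells lacking DAX-1 with DMSO; higher inhibition means more luminescence from relief of DAX-1 repression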
# ssDAF-12 act: activators of S. stercoralis DAF-12 nuclear receptor; HEK293 ssDAF-12/GRIP1 lit1-tk-luc reporter, luminescence; % of 3 µM dafachronic acid response; activation, % at 6.8 µM; 370,000 compounds, 1% hits; AID 652126;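 active = activation above the mean over all tested compounds plus 3 SD, cut at about 0.9% in these data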;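 also: 0% = DMSO-only wells and 100% = 3 µM delta7-dafachronic acid wells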
# DAX1 inh-2: inhibits human nuclear receptor DAX1. P51843. HEK293 Gal4-DAX1 luciferase reporter, luminescence. inhibition, % at 6.75 µM. 340,000 compounds, 0.99% hits;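 active = inhibition above the mean over all tested compounds plus 3 SD, cut at about 4.2% in these data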;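 also: 0% = DAX1-transfected cells with DMSO and 100% = empty-vector control cells with DMSO; inhibition shows as a rise in luminescence from relieved DAX1 repression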
# AHR act: activators of human aryl hydrocarbon receptor; AHR-responsive luciferase reporter cells, luminescence; activation, % at 5 µM; 320,000 compounds, 2.5% hits; AID 2796; in the data active = activation above about 47%;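 also: 0% = vehicle wells and 100% = reference agonist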
# hcDAF12 agonist: activators of H. contortus DAF-12 nuclear receptor. 370,000 compounds, 1.4% hits. activation, % at 6.8 µM. HEK293 hcDAF-12 lit1-tk-luc reporter, luminescence; 0% DMSO, 100% Δ7-dafachronic acid. AID 652067;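 active = activation above the mean of all tested compounds plus 3 SD, cut at about 5.5% in these data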;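 also: 100% = response to 3 µM Δ7-dafachronic acid high control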
# hgDAF12 ag: hgDAF-12 agonism, confirmation assay; shares compounds with hgDAF-12 ag; HEK293 GAL4-hgDAF12 luciferase reporter, agonist mode; percent of butyrate response; activation, % at 6.8 µM; 3,300 compounds, 80% hits;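 active = mean activation over triplicate wells above the hit cutoff derived from the earlier primary screen, cut at about 11% in these data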;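 also: 0% = DMSO low control and 100% = 2 mM sodium butyrate high control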
# LXRb DAF12 ctr: LXR-beta agonism as DAF-12 counter-screen; shares compounds with hgDAF-12 ag; HEK293 Gal4-LXR luciferase reporter, 24 h; activation, % at 6.8 µM; 3,300 tested, under 10 active;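 active = mean activation of the triplicate above a set limit carried over from the primary screen, none filed active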
# Target sequence (P55055 whole entry, looked up, the tested form may be a part): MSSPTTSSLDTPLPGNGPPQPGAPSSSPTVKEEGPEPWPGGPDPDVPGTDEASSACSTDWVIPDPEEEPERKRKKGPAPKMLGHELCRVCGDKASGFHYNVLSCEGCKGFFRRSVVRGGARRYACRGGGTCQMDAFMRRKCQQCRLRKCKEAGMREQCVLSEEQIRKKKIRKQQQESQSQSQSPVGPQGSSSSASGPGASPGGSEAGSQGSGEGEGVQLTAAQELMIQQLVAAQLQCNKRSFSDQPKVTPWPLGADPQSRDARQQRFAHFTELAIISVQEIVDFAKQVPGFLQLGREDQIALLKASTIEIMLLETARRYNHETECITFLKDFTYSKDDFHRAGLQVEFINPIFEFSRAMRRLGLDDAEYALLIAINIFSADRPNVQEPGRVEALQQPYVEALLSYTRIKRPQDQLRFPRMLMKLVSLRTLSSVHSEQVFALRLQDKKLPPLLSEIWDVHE
# Numbers without * were called inactive; x = no result shown.
SMILES,hgDAF-12 ag,DAX1 inh-1,ssDAF-12 act,DAX1 inh-2,AHR act,hcDAF12 agonist,hgDAF12 ag,LXRb DAF12 ctr
Cc1ccc(CCNS(=O)(=O)c2cc(Br)cnc2N)cc1,-1,0,-1,1,-1,-1,x,x
O=C(Nc1ccc2oc(-c3ccccc3)nc2c1)C1CCCO1 (stereo not given),28*,3,1.2*,4,15,5,15*,1
CC(=O)Nc1ccc2nc(NC(=O)CCc3ccccc3)sc2c1,2,-1,-2,2,25,0,x,x
Cc1ccc(-n2nc3c(c2NC(=O)c2ccc4c(c2)OCO4)CS(=O)C3)c(C)c1 (stereo not given),2,-1,-1,3,3,1,x,x
Cc1ccc(C2(C)NC(=O)N(CC(=O)Nc3ccc(-c4nc5ccc(C)cc5s4)cc3)C2=O)cc1 (stereo not given),24*,2,1.1*,1,4,4,12*,0
Oc1c(N=Nc2nn[nH]n2)ccc2ccccc12,-2,-3,0,x,x,2,x,x
Cc1ccc(C(=O)c2c3ccc(C(F)(F)F)cc3[n+]([O-])n2CCCC(N)=O)cc1,0,0,-1,1,11,3,x,x
CCOC(=O)C1CCN(C(=O)c2ccc(C)o2)CC1,1,0,-1,2,0,2,x,x
Cc1cccc(N2CCN(CCNC(=O)c3cc4c(s3)CS(=O)(=O)C4)CC2)c1C,-3,-2,-2,-1,0,-5,x,x
COc1ccc(CNc2nc3ccccc3n2C)c(O)c1,17*,4.5*,0,4,1,4,21*,1
Cc1cccc(N=Nc2cnc(N)s2)c1,18*,1,-1,4.4*,31,4,7,0
O=C(Nc1cccc([N+](=O)[O-])c1)c1[nH]ncc1Cl,14*,1,-1,0,75*,4,9,1
CC(=O)NC1CCCCN(C)C1=O (stereo not given),3,0,-1,x,x,0,x,x
CCn1nc(NC(=O)c2ccncc2)c2cc3cccc(C)c3nc21,1,-1,0,-1,32,-3,x,x
CN1CCN(/C=N/c2sc3c(c2C#N)CCCCC3)CC1,19*,1,1,6.8*,29,6.4*,19*,1
Cc1cc2nc(-c3cccc(Br)c3)c(Cc3ccsc3)n2c(C)c1Br,0,-1,0,x,x,3,x,x
Cc1cccc(C(=O)NCCC(=O)Nc2ccc(F)c([N+](=O)[O-])c2)c1,-1,0,-1,-1,0,-1,x,x
COc1cc(NC(=O)c2ccc(-c3ccc(F)c(F)c3)c3ccoc23)cc(OC)c1OC,0,-1,-2,x,x,0,x,x
CC(C)c1ccc(NC(=O)c2cc3c(=O)n(C)c4ccccc4c3n2C)cc1,0,0,-1,3,-4,1,x,x
CN(C)c1ccc(/C=C/C(=O)c2ccc(O)cc2)cc1,19*,3.7*,0,5.5*,x,4,14*,1
CCC(=O)NC(=S)Nc1ccc(-c2nc3ccc(C)cc3s2)cc1,17*,2,-1,0,4,1,13*,0
CCCCN(CC)CCNC(=O)c1cc2c(=O)n(CC)c3ccccc3c2s1,-2,1,0,3,13,3,x,x
O=C(Cc1cccc(C(F)(F)F)c1)Nc1cc(S(=O)(=O)N2CCOCC2)ccc1N1CCCC1,-3,-2,-2,0,1,0,x,x
O=C(NCc1ccc(F)cc1)c1cnn2ccccc12,16*,3,-1,2,-2,1,13*,1
O=C(CCN1C(=O)/C(=C/c2ccccc2Cl)SC1=S)NN1CCOCC1,2,2,-1,0,1,-1,x,x
SMILES,hgDAF-12 ag,DAX1 inh-1,ssDAF-12 act,DAX1 inh-2,AHR act,hcDAF12 agonist,hgDAF12 ag,LXRb DAF12 ctr
CCN(c1ccc(OC)cc1)S(=O)(=O)c1ccc2c(c1)CC(C)N2C(=O)C1CC1 (stereo not given),1,0,-1,-1,1,-2,x,x
O=C(NCCN1C(=O)C2C3C=CC(C3)C2C1=O)Nc1ccc(Br)cc1 (stereo not given),13*,3,0,4,13,3,11*,0
N#CC1(NC(=O)CSc2nnc3n2CCCCC3)CCCCC1,0,-1,-1,0,2,-1,x,x
O=C(NCc1ccco1)c1cc(-c2ccccc2)on1,23*,3,0,3,1,2,22*,0
C=C1/C=C(\C)[C@](C)(O)C[C@H](O)CC(=O)[C@H](O)[C@@H](O)[C@H](C)C[C@H](C)OC(=O)/C(C)=C/CC/C=C/[C@@H]2O[C@H]2C[C@H](C)C1,x,x,x,x,-1,x,x,x
O=C(CSc1nnc(NC(=O)c2c(F)cccc2F)s1)Nc1ccc(F)cc1,4,1,-1,2,1,2,x,x
C[C@H]1Cn2cnc(C(=O)N(C)Cc3ccccc3)c2C(=O)N1,30*,0,0,x,x,1,0,0
COc1ccc(NC(=S)NC(=NS(=O)(=O)c2ccc(Cl)cc2)c2ccccc2)cc1,13*,3,1,2,0,2,10,0
Cc1ncc(CO)c(CNc2ccc(-c3nc4ccccc4[nH]3)cc2)c1O,16*,2,-1,1,x,1,13*,1
COc1cc(C=NNc2ccccc2)ccc1OC(=O)c1ccccc1,-2,0,-1,1,x,0,x,x
Cc1ccc(S(=O)(=O)/N=C(/NNC(=O)c2cccc(Cl)c2)c2ccccc2)cc1,14*,2,1,1,27,5,21*,1
Cc1occc1C(=O)Nc1ccc2c(c1)CCC2,15*,3.9*,1,1,2,3,15*,1
COC(=O)c1ccnc(SCC(=O)c2ccccc2)c1,18*,2,1,2,2,3,14*,0
O=C(O)C(=O)/C(=C\c1ccc([N+](=O)[O-])cc1)c1ccc2ccccc2n1,22*,3,1,2,22,5,18*,1
O=C(Nc1ccc2oc(-c3ccccc3)nc2c1)c1ccco1,15*,3,1.0*,4,-4,5,12*,1
CCOc1ccc2nc(NC(=O)Nc3ccccc3)sc2c1,15*,2,-1,4.5*,78*,2,16*,1
CCCc1nnc(SCC(=O)O)n1CC,-3,1,-1,2,-2,1,x,x
O=C(NC(=S)Nc1ccccc1)c1cccs1,15*,1,1,4.5*,11,4,17*,0
